# Screens (PubChem)
# Only some compounds are listed: those with a hit (about 1.6% of all), similar ones and a draw of the others.
# VLA-4 inh: inhibition in a human VLA-4 binding assay. 330,000 compounds, 0.2% hits. VLA-4 expressing cells, ligand binding flow cytometry. inhibition, % (about 7 µM as worked out from the volumes in the protocol). AID 2557. P13612; in the data active = inhibition above about 50%
# GRK2 aptamer HTS: inhibitors of human GRK2 displacing RNA aptamer; bead flow cytometry, FAM-aptamer displacement from GRK2; inhibition of aptamer binding, % at 10 µM; 330,000 compounds, 0.59% hits;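 active = inhibition of aptamer binding above 40%, roughly 3 SD of noise, on plates passing a quality check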;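 note: median bead fluorescence of bound FAM aptamer so fluorescent compounds give negative values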
# PREPL inh: inhibits the human prolyl oligopeptidase-like enzyme; recombinant PREPL, fluorescence polarization activity-based probe; Q4J6C6; 320,000 compounds, 0.68% hits; AID 2751; inhibition, % at 5.96 µM; in the data active = inhibition above about 43%
# GASC-1 inh: blocks human GASC-1 demethylase activity. AID 2099. GST-JMJD2C(1-420) H3K9me3 demethylation, DELFIA europium. inhibition, % at 2.35 µM. 330,000 compounds, 0.069% hits. Q9H3R0;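 active = more than half of a compound's replicate wells show inhibition beyond 50%, single wells judged on their own value; inconclusive = some, but no more than half, of replicates pass 50% inhibition; inactive = no replicate passes 50% inhibition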;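 note: signal counts dimethyl H3K9 product captured on neutravidin plate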
# DSG3 Ab inh: inhibitors of pemphigus antibody binding to human desmoglein-3. P32926. DSG3-coupled beads, scFv-anti-DSG3-GFP binding, flow cytometry; stronger effect = lower value. binding (percent of control), % at 10 µM. 310,000 compounds, 0.48% hits. AID 588358;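 active = binding more than 3 SD below its plate's average and above zero; inconclusive = below that plate limit but binding exactly zero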
# Target sequence (P32926 whole entry, looked up): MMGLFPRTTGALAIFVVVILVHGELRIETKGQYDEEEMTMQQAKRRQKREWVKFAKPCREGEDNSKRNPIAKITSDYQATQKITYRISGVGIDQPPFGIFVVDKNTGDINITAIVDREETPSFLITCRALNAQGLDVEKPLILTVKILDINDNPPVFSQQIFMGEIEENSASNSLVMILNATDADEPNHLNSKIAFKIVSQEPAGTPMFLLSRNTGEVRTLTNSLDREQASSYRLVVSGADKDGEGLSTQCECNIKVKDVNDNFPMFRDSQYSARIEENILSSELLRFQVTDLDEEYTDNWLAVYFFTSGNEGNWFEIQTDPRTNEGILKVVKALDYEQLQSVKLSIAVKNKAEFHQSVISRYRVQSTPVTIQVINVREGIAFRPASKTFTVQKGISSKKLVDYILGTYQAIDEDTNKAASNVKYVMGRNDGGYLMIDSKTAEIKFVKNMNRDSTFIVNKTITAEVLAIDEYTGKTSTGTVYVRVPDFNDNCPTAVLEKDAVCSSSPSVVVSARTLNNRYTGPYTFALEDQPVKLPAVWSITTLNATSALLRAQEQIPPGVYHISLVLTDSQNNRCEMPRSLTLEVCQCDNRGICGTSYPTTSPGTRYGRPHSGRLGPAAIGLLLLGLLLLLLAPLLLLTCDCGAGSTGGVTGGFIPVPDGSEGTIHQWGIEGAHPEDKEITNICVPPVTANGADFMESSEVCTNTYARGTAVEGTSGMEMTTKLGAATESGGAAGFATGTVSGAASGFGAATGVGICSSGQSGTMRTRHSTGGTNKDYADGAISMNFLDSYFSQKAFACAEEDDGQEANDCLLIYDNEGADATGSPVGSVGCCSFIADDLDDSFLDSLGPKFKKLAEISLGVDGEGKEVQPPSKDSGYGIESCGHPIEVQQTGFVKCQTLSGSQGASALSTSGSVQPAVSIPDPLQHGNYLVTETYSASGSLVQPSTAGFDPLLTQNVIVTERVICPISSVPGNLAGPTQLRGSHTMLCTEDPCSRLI
# VLA-4 allo CP: confirmation of allosteric modulators of human VLA-4 integrin; shares compounds with VLA-4 inh; U937 cells, HUTS-21 LIBS mAb binding, flow cytometry; LDV ligand present at threefold Kd; inhibition, % at 6.7 µM; 1,300 compounds, 2% hits; AID 2813; in the data active = inhibition above about 40%
# Numbers stand for hits; n = inactive; u = inconclusive; x = no result given; ! = repeats disagree.
SMILES,VLA-4 inh,GRK2 aptamer HTS,PREPL inh,GASC-1 inh,DSG3 Ab inh,VLA-4 allo CP
C=CCn1c(SCC(=O)Nc2nc(C)cs2)nnc1C(C)NC(=O)c1ccccc1Cl (stereo not drawn),54.4,n,n,n,n,n
O=C(COC(=O)CN1C(=O)c2ccccc2C1=O)Nc1cccc(F)c1,n,n,n,x,n,x
Cc1c(NC(=O)CCC2CCCCC2)c(=O)n(-c2ccccc2)n1C,n,n,n,n,n,n
Cc1sc2ncn(CC(=O)NCc3ccco3)c(=O)c2c1-c1ccccc1,n,n,n,n,n,x
O=C(N/N=C\c1cccnc1)c1cc(-c2ccc(Cl)s2)[nH]n1,55,n,n,u,n,n
CCOC(=O)N1CCN(S(=O)(=O)c2cc(-c3nn4c(C)nnc4c4ccccc34)ccc2C)CC1,n,n,n,n,n,n
CC(=O)c1ccc(NS(=O)(=O)c2ccccc2)cc1,n,n,n,n,n,x
CN(C)c1ccc(/C=C(\C#N)C(=O)c2ccccc2)cc1,n,n,n,n,n,x
Cc1nc(NC(=O)COC(=O)C(NC(=O)c2ccco2)C(C)C)c(Cl)cc1Cl (stereo not drawn),52,n,n,n,n,n
COc1ccc(S(=O)(=O)CCC(=O)Nc2c(C)n(C)n(-c3ccccc3)c2=O)cc1,n,n,n,n,n,n
C=CCN1c2ccccc2[C@]23C[C@@H](C(=O)OC)N(C(=O)c4ccc(Br)cc4)C2=NC(C(=O)OC)=C(C(=O)OC)[C@H]13,51,n,n,n,n,n
O=C(c1ccc(CN2CCc3ccccc3C2)cc1)N1CCN(c2ccccc2)CC1,n,n,n,n,x,n
COc1cc(CCCN2C(=O)C(=O)NC[C@@H]2c2ccccc2)cc(OC)c1OC,52.3,n,n,n,n,n
CC(=O)Nc1ccc(S(=O)(=O)Nc2nccc(C)n2)cc1,n,n,n,n,n,n
Cc1cc(C)nc(N2CCCC(C(=O)NCc3ccccc3F)C2)n1 (stereo not drawn),n,n,n,n,n,x
COc1ccc(/C=N/n2c(C)nc3ccccc3c2=O)cc1,n,n,n,n,n,x
C[C@H]1c2cccc(O)c2C(O)=C2C(=O)[C@]3(O)C(O)=C(C(N)=O)C(=O)[C@@H](N(C)C)C3[C@@H](O)C21 (stereo partly drawn),n,n,n,n,n,x
CN1C(C(=O)Nc2ccc(C(=O)O)cc2)=C(O)c2ccccc2S1(=O)=O,n,n,n,n,n,x
OCC1OC(n2cnc3c(NCCc4ccccc4)ncnc32)C(O)C1O (stereo not drawn),n,n,n,n,n,n
Cc1ccc(OCC(=O)N(Cc2cccs2)C2CCS(=O)(=O)C2)cc1C (stereo not drawn),n,n,n,n,n,x
O=C1C(Cc2ccc(O)cc2)NC(=S)N1C1CCCCC1 (stereo not drawn),n,n,n,n,n,x
Cc1cccc(OCC(=O)N/N=C\c2cc3c(cc2[N+](=O)[O-])OCO3)c1C,n,n,n,n,n,x
Cc1ccc(NC(=O)COc2ncnc3c(Cl)cc(Cl)cc23)cc1[N+](=O)[O-],n,n,n,x,n,n
O=C(CSc1nnnn1C1CCCC1)NCCc1ccccc1,n,n,n,n,n,x
O=C(N/N=C/c1ccc(OC(=O)c2ccccc2)cc1)c1cccnc1,n,n,n,n,x,x
SMILES,VLA-4 inh,GRK2 aptamer HTS,PREPL inh,GASC-1 inh,DSG3 Ab inh,VLA-4 allo CP
CC(C)Cn1c(N)c(C(=O)CSc2nnc(-c3ccco3)n2C)c(=O)n(C)c1=O,53,n,n,n,n,n
COc1ccc(C(=O)Nc2nncs2)cc1S(=O)(=O)N1CCOCC1,59,n,n,n,n,n
CCOc1cc(CNCCCN2CCOCC2)cc(Br)c1OCc1ccccc1Cl,56,n,n,n,n,n
CN(CC(=O)Nc1cccc(F)c1)C(=O)Cn1c(=O)oc2ccccc21,n,n,n,n,n,n
O=C(Nc1ccc2oc(-c3ccccc3)nc2c1)c1ccc2c(c1)OCCO2,60,n,n,n,n,n
CCOc1ccc(CCNC(=O)CCNS(=O)(=O)c2ccc(Br)cc2)cc1OCC,n,n,n,n,n,x
CCN(C[C@H]1N[C@@](Cc2ccccc2)(C(=O)OC)[C@H]2C(=O)N(Cc3ccccc3)C(=O)[C@@H]12)C(=O)c1ccccc1,50,n,n,n,n,n
CN(C)S(=O)(=O)n1cc(/C=C(\NC(=O)c2ccccc2Cl)C(=O)NCCCn2ccnc2)c2ccccc21,n,n,n,n,n,x
O=[N+]([O-])c1ccc(CCn2ccnc2)cc1,n,n,n,n,n,n
Cc1ccc(SCC(=O)Nc2nnc(C(C)(C)C)s2)cc1,n,n,n,n,n,x
Cc1ccc(NC(=O)C2C3CC4OC(=O)C2C4C3)cc1Cl (stereo not drawn),55.7,n,n,x,x,n
COc1ccccc1C(=O)Nc1c2c(nn1-c1ccc([N+](=O)[O-])cc1)CS(=O)(=O)C2,n,n,n,n,n,x
COc1ccc(Nc2nccc(-c3cccc(N)c3)n2)cc1,n,n,n,n,u,x
Cc1c(C(=O)Nc2cccc([N+](=O)[O-])c2)cnn1-c1ccccc1,n,n,n,n,n,x
COc1ccc(-c2nc3scc(-c4ccc(OC)c(OC)c4)c3c(=O)o2)cc1,84,n,n,n,n,n
COc1ccc(S(=O)(=O)Nc2ncccn2)cc1,n,n,n,n,n,n
CCN(CC)CCOC(=O)c1ccc(N/C=C(/C#N)c2nc(-c3ccc(OC)cc3)cs2)cc1,n,n,n,n,x,x
O=C(O)c1nn2c(C(F)(F)F)cc(-c3cccs3)nc2c1Cl,n,n,n,n,n,n
Nc1cc(Cl)ccc1C(=O)OCC(=O)N1CCCCCC1,n,n,n,n,n,n
Cc1cccc(NC(=O)C2CCN(C(=O)c3ccccc3C)CC2)n1,n,n,n,n,n,n
O=C1Cc2cc(S(=O)(=O)N3CCNCC3)ccc2N1,n,n,n,n,n,n
COc1ccc(CC(=O)Nc2ccc(S(=O)(=O)Nc3ncccn3)cc2)cc1,n,n,n,n,n,x
N/C(=N\c1nc2c(c(=O)[nH]1)CCCC2)Nc1ccc(Oc2ccccc2)cc1,n,n,n,n,n,x
CC12CCC3c4ccc(O)cc4CCC3C1CCC2=O (stereo not drawn),54.5,n,n,x,n,n
O=C(c1cc(Br)ccc1Cl)N1CCN(c2ccc(N3CCOCC3)nn2)CC1,51,n,n,n,n,n
Cc1ccc(C)c(N2CCN(C(=O)CCS(=O)(=O)c3ccc4c(c3)NC(=O)C(C)S4)CC2)c1 (stereo not drawn),n,n,n,n,x,x
O=C(COC(=O)CCc1ccccc1)Nc1ccccc1OC(F)F,n,n,n,n,n,x
O=C(Nc1ccccc1)Nc1cccc2cccnc12,69.4,n,n,n,n,n
COc1cc(/C=C2\C(=N)N3N=C(S(C)(=O)=O)SC3=NC2=O)ccc1OCCOc1ccccc1C,n,n,n,n,n,x
N#CC1(c2nc3ccccc3[nH]2)CC1c1ccc2c(c1)OCO2 (stereo not drawn),n,n,n,n,x,x
